Our source for the inhibition values is PubChem BioAssay AID602438 (Sanford-Burnham Center for Chemical Genomics, 2012).

In all, about 360,000 compounds went through this assay and about 3,100 (0.86%) were called active. Shown is part of a subset that was picked to be rich in actives. A number with no mark means an inactive call.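 Rule for the calls: active = inhibition or corrected inhibition above about 18%, plus a signal ratio from 0.5 to 1.5 (limit read from the data, passing the limit was not always enough); inactive = the rest.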

This assay deals with Neuropilin-1 (Homo sapiens) (UniProt O14786). Briefly: modulators of CendR peptide binding to NRP-1, primary screen, biochemical, fluorescence polarization, uHTS (AID 602438). The settings on record: FAM-RPARPAR peptide binding to NRP-1, fluorescence polarization; at 25 µM; hits give high values.
Neuropilin-1 (Homo sapiens), sequence (O14786 whole entry, looked up): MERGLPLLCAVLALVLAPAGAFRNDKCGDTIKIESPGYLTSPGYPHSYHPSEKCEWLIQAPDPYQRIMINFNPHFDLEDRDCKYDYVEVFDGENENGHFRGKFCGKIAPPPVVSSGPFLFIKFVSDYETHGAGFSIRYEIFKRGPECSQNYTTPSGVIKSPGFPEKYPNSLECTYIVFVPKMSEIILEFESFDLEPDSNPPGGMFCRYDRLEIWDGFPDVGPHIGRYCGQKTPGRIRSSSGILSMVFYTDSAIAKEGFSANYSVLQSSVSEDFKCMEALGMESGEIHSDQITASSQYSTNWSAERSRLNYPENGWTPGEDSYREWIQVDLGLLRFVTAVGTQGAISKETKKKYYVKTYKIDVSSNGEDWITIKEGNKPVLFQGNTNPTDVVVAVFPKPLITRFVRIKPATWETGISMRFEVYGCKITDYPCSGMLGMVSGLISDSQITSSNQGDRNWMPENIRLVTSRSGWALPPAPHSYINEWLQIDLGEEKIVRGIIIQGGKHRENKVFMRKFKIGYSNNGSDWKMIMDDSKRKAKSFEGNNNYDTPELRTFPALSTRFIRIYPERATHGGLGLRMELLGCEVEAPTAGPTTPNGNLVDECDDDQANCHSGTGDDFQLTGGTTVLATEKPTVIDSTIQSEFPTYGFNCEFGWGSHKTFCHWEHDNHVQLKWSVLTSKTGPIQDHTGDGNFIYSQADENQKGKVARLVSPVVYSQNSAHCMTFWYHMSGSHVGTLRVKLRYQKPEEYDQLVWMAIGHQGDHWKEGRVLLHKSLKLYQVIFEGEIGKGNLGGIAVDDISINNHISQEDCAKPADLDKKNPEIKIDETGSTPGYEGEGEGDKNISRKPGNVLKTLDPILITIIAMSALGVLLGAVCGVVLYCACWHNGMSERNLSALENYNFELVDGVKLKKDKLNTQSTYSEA
For `COc1ccc(C)cc1N(CC(=O)NC(C)c1ccccc1)S(C)(=O)=O` (stereo not drawn), the inhibition was 3.7%.

`CCCCCCNC(=O)O[C@]12C[C@@H](C(=O)OC)[C@@H](C(=O)OC)C[C@@]1(O)CN(S(=O)(=O)c1ccc(C)cc1)C2`: the inhibition is -8.7%.

Turning to `Cc1cc(=O)oc2c(C)c(OCC(=O)NCCN3CCOCC3)ccc12`, the inhibition was 25.8% (active).

As to `O=C1C=C(NCCNc2c(F)c(F)c(CO)c(F)c2F)CCC1`, the inhibition is -0.5%.

With `Cc1nnc(SCC(=O)NC(=O)NC2CCCC2)n1N`, the inhibition was 30.1% (active).

On to `O=C1CCC/C=C\C[C@@H](CC(=O)N(CCO)Cc2ccccc2)C(=O)NCCO1`, for which the inhibition is 4.9%.

Turning to `COCCNC(=O)C1C(=O)Nc2ccccc2C(=O)N1c1ccc2c(c1)OCCO2` (stereo not drawn), the inhibition is -11.4%.

Regarding `CCOc1ccc(-n2c(SC(C)C(=O)OC)nc3c(c2=O)SCC3)cc1` (stereo not drawn), the inhibition was -5.4%.

`COC(=O)c1cccc(N(C(=O)CNC(=O)c2cccs2)C(C(=O)NCC2CCCO2)c2ccc(OC)c(OC)c2)c1` (stereo not drawn): the inhibition was 6.4%.

Turning to `CCOC(=O)N1CCN(Cc2nc3c(c(=O)n(C)c(=O)n3C)n2Cc2ccccc2)CC1`, the inhibition was -7.4%.

Turning to `O=C(COC(=O)c1ccc(S(=O)(=O)Nc2ccccc2)cc1)NCC1CCCO1` (stereo not drawn), the inhibition is 9.7%.

On to `COc1ccc(OCC(=O)NCCc2ccc(S(N)(=O)=O)cc2)cc1`, for which the inhibition was -12.6%.

Take `Cn1c(=O)c2c(nc(OCc3cccnc3)n2Cc2ccccc2)n(C)c1=O`: the inhibition is 28.5% (active).

Regarding `O=C(Nc1c2c(nn1-c1ccc(F)cc1)CS(=O)C2)C12CC3CC(CC(C3)C1)C2` (stereo not drawn), the inhibition was 5.1%.

Take `CCC(=O)NNc1cc(=O)c2c(=O)n(C)c(=O)n(C)c2[nH]1`: the inhibition is 1.9%.

Regarding `C=CCNC(=O)COc1coc(CN2CCN(Cc3ccccc3)CC2)cc1=O`, the inhibition was 2%.

In the case of `CCOc1ccc(S(=O)(=O)NCCC(=O)NCC(C)(C)N2CCOCC2)cc1`, the inhibition was -3.6%.

For `O=c1ccc(S(=O)(=O)N2CCCC2)cn1Cc1nc(-c2ccccc2)no1`, the inhibition was 3.3%.

Consider `Cc1ccc(C(=O)N/N=C\c2cc(Br)c(Br)o2)cn1`, for which the inhibition is 28.3% (active).

On to `Cc1cccc(C)c1NC(=O)COC(=O)c1ccccc1O`, for which the inhibition is 6.8%.

Take `COC(=O)c1cc(NC(=O)CN2CCC(C(N)=O)(N3CCCCC3)CC2)cc(C(=O)OC)c1`: the inhibition is 20.2% (active).

With `Cc1ccc(N(C(=O)c2ccc(CN3CCOCC3)o2)C(C(=O)NCCC(C)C)c2cccs2)c(C)c1` (stereo not drawn), the inhibition is 26.1% (active).

Consider `Cc1cccc(C)c1NC(=O)CN1CCN(c2ccc(F)cc2)CC1`, for which the inhibition is 19.5% (active).

Turning to `Cc1cc(S(=O)(=O)c2cc3ccc(O)c(C)c3oc2=O)ccc1F`, the inhibition is 6%.

With `CCc1nnc(NC(=O)CSc2nnc(COc3ccc(C#N)cc3)n2-c2ccccc2)s1`, the inhibition is 0.5%.

As to `COc1ccc(NS(=O)(=O)c2ccc(Oc3c(C#N)cccc3C#N)cc2)cc1`, the inhibition is 6.6%.

For the compound `O=C(NC(=O)c1ccccc1N1CCCCC1)Nc1ccc(Br)cc1`, the inhibition was 5.9%.

Turning to `CCOC(=O)Nc1sc(C(=O)N(C)C)c(C)c1C(=O)OCC`, the inhibition is 26.1% (active).

As for `CC(C)Cc1nc(Nc2ccc(S(=O)(=O)N3CCCC3)cc2)c2nnn(Cc3ccccc3)c2n1`, the inhibition is -9.8%.

Turning to `C=C1C(=O)OC2C1CCC(C)=CCCC1(C)OC21` (stereo not drawn), the inhibition was -0.7%.

Turning to `CCOC(=O)c1cc(NC(=O)c2ccc(Cl)cc2)c(=O)oc1-c1ccccc1`, the inhibition was 24.4% (active).

Turning to `O=[N+]([O-])/C=C/c1ccc2c(ccn2Cc2ccccc2)c1`, the inhibition is -5.7%.

Consider `O=[N+]([O-])c1ccc(N2CCN(c3ccc(O)cc3)CC2)c(Cl)c1`, for which the inhibition was -3.9%.

Turning to `COCCN(C(=O)COC(=O)Cc1cccc(OC)c1)c1c(N)n(Cc2ccccc2)c(=O)[nH]c1=O`, the inhibition is 3.8%.

Turning to `CCOC(=O)N1CCN(C(=O)c2nn(-c3ccc(C)cc3)c(=O)c3c2c2ccccc2n3C)CC1`, the inhibition is 17.7% (active).

Take `CCc1ccc(Nc2n[n+](-c3ccccc3)c(-c3cccc(Cl)c3Cl)s2)cc1`: the inhibition is 7.2%.

As to `Cc1n[nH]c(=O)c2c(NC(=O)COC(=O)c3ncc(Cl)c(Cl)c3Cl)oc(C)c12`, the inhibition was 4.1%.

In the case of `C[C@@H]1ON(C)[C@H]2C[C@H]3c4cc(N5CCN(C)CC5)ccc4CCN3C(=O)[C@@H]12`, the inhibition was 4.7%.

As for `CC(=O)Cn1ncc(N2CCOCC2)c(Br)c1=O`, the inhibition is -5.8%.

Turning to `Cc1coc2c(O)cc3c(c12)OC1(N2CCCCC2)C(=O)NCCCC31` (stereo not drawn), the inhibition was 26.1% (active).

Consider `COC(C[C@@H](O)C[C@@H](O)[C@H](C)OCc1ccccc1)OC`, for which the inhibition was 17.1%.

As to `O=C(c1ccc(N2CCOCC2)c([N+](=O)[O-])c1)N1CCN(S(=O)(=O)c2cccs2)CC1`, the inhibition is -14%.

For the compound `CCOc1ncccc1C(=O)Nc1ccc(S(=O)(=O)Nc2nc(C)cc(C)n2)cc1`, the inhibition was -0.6%.

On to `Cc1cc2oc(=O)cc(-c3ccccc3)c2c(C)c1-c1ccc(OC(F)(F)F)cc1`, for which the inhibition was 0.8%.

As to `CC1CC(C)(C)n2c(O)c(N=NC(N)=S)c3cccc1c32` (stereo not drawn), the inhibition was 6.2%.

Take `O=C(/C=C/c1cccs1)NCc1cccnc1`: the inhibition is -0.9%.

As for `CCOc1ccc(/C(O)=C2/C(=O)C(=O)N(Cc3cccnc3)C2c2ccc(N(C)C)cc2)c(C)c1` (stereo not drawn), the inhibition was 6.1%.

As for `CSc1nnnn1-c1c(C)cc(C)cc1C`, the inhibition was 9.3%.

`O=C(C1CCCN1S(=O)(=O)c1ccc(Br)cc1)N1CCOCC1` (stereo not drawn): the inhibition was 6.9%.

On to `CN(CCO)C(=O)c1nc[nH]c1C(=O)N(C)Cc1ccccc1`, for which the inhibition is 9.7%.

Take `CNS(=O)(=O)c1cccc(C(=O)NC2CCCc3ccccc32)c1` (stereo not drawn): the inhibition is -7.1%.

`Cc1cccc(C)c1NC(=O)CS(=O)CC(=O)N1CCN(c2ccccc2)CC1` (stereo not drawn): the inhibition is 16%.

Consider `Cc1ccc(-c2nc(C)sc2CC(=O)OCC(=O)Nc2c(F)cccc2F)cc1`, for which the inhibition was 24.9% (active).

For `CC1CCN(C(=O)/C(=C\c2ccccc2F)NC(=O)c2ccccc2)CC1`, the inhibition is 9.8%.

For the compound `COc1ccccc1NC(=O)CCCc1c[nH]c2ccccc12`, the inhibition was 65.3% (active).

For the compound `O=C(O)c1ccc(NC(=O)c2ccc(COc3ccc(Cl)cc3)o2)cc1`, the inhibition was -6.7%.

Take `COc1cc([N+](=O)[O-])ccc1NC(=S)N1CCN(c2ccccn2)CC1`: the inhibition is 32.1% (active).

Take `C=CCOc1nc2c(c(=O)n(C)c(=O)n2C)n1Cc1ccc(Cl)cc1Cl`: the inhibition is 7.1%.

Take `COC(=O)c1onc(-c2c(OC)cc(OC)cc2OC)c1C(=O)OC`: the inhibition is 2.6%.

As for `CCN(Cc1ccncc1)C(=O)CCc1ccccc1`, the inhibition was 9.5%.

With `O=C(Nc1ccccc1C(=O)NCC1CCCO1)c1ccccc1F` (stereo not drawn), the inhibition was 20.7%.

Regarding `CSc1ccccc1NC(=O)c1cc(Cl)sc1Cl`, the inhibition is -5.4%.

Turning to `Oc1ccc(-c2nncn2-c2ccccc2)cc1`, the inhibition is 2.8%.

As for `CCN(C(=O)COC(=O)c1ccccc1O)c1cccc2ccccc12`, the inhibition is 6.5%.

As for `Cc1ccc(C(CC(=O)O)NC(=O)c2ccc(S(=O)(=O)N3CCCC3)cc2)cc1` (stereo not drawn), the inhibition is -5.6%.

Regarding `CCn1c(C)nc2cc(C(=O)NNS(=O)(=O)c3ccc(C)cc3C)ccc21`, the inhibition was -7%.

Regarding `COc1ccccc1C(=O)COC(=O)COc1ccc(C#N)cc1`, the inhibition was 28.5% (active).

`O=C(NCCN1CCOCC1)c1ccccc1N1C(=O)[C@@H]2Cc3c([nH]c4ccccc34)C(c3cccc(Cl)c3)N2C1=O` (stereo partly drawn): the inhibition was -5.5%.

Regarding `O=C(NCCN1CCOC1=O)C1CCC(=O)N(CCc2ccc(Cl)cc2)C1` (stereo not drawn), the inhibition is -0.8%.

Consider `O=C(OCc1ccc([N+](=O)[O-])cc1)C1CC(=O)N(Cc2ccccc2Cl)C1` (stereo not drawn), for which the inhibition is -11.4%.

Consider `Nc1cccc(OCCCCCOc2cccc(N)c2)c1`, for which the inhibition is 7%.

Regarding `O=C(NCC1CCCO1)c1ccccc1-c1nc(-c2ccccc2Cl)no1` (stereo not drawn), the inhibition was 8%.

With `CC(C)(C)OC(=O)C[C@@H]1C/C=C\C[C@@H](CC(=O)N(CCO)Cc2ccccc2)C(=O)N[C@H](Cc2ccccc2)COC1=O`, the inhibition is -9.4%.

Turning to `COc1cccc(CNC(=O)C2CCN(S(=O)(=O)c3cccc4cccnc34)CC2)c1`, the inhibition was -3%.

As to `Cc1cc(NC(=O)CSc2nc(=O)cc(N)n2-c2ccc(F)cc2)no1`, the inhibition is 8.7%.

On to `COc1ccc(Cl)cc1NC(=O)NC(C)C(C)(C)C` (stereo not drawn), for which the inhibition is -1.8%.

Take `Cc1ccc(CN2CCCOCCS2(=O)=O)cc1`: the inhibition is 4%.

As to `CCOC(=O)N1CCN(CC(=O)Nc2ccc(F)cc2)CC1`, the inhibition is -14.8%.

As for `COc1ccc(CCc2nc(-c3cccs3)no2)cc1`, the inhibition was -5.8%.

For the compound `OCC[C@H]1C[C@H](O)[C@@H](O)[C@]2(CCCCO2)O1`, the inhibition is 28.3% (active).

Take `O=C(COC(=O)c1cccnc1Cl)NC12CC3CC(CC(C3)C1)C2`: the inhibition is 8%.

As for `Cc1cc(Cl)ccc1C(=O)C1CCCN(C(=O)c2nonc2C)C1` (stereo not drawn), the inhibition was -2.6%.

For the compound `CCOC(=O)C1CCN(C(=O)CN2C(=O)NC(C)(c3ccc4cc(OC)ccc4c3)C2=O)CC1` (stereo not drawn), the inhibition is -3.2%.

For `CN(CCCNC(=O)CN1C(=O)CC(C)(C)S(=O)(=O)c2ccccc21)C1CCCCC1`, the inhibition was 12.4%.

With `CC1=C(C(N)=O)C(c2ccc(F)cc2)n2nc(CCCO)nc2N1` (stereo not drawn), the inhibition is 6.8%.

With `O=C(CSc1nnc(-c2cccs2)n1Cc1ccco1)c1ccc2c(c1)OCO2`, the inhibition is 37.5% (active).

Regarding `Cc1ccc(S(=O)(=O)NC2(C(F)(F)F)NC(=O)N(CCc3ccccc3)C2=O)cc1` (stereo not drawn), the inhibition is 11.7%.

With `CC(=O)N/C(=C\c1ccccc1)C(=O)OC(C)C(=O)N(C)c1ccccc1` (stereo not drawn), the inhibition is 6.8%.
